# Compound activity from PubChem BioAssay.
# HT1080NT lethal: qHTS for induction of synthetic lethality in tumor cells producing 2HG: qHTS for the HT-1080-NT fibrosarcoma cell line; HT-1080-NT fibrosarcoma viability, CellTiter-Glo ATP luminescence, 48 h; 360,000 tested, 1.6% active; Potency, µM (highest dose often 46.1 µM), inactives show at the top dose activity, negative = less viability, most hits filed as cytotoxic;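 also: NT is the 2HG producing partner of a matched IDH1 knockdown line; 0% = DMSO-treated cells and -100% = media-only wells without cells; nearly all actives have a fitted effect of over 55% in size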
#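 A 48-hour cytotoxicity screen used HT-1080-NT cells plated 2 hours before compound delivery. ATP-based CellTiter-Glo luminescence measured viability, normalized to DMSO and no-cell controls.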
# HT1080 IDH1KD tx: qHTS for induction of synthetic lethality in tumor cells producing 2HG: qHTS for the HT-1080-IDH1KD cell line. Potency, µM (titrated, usually from 46.1 µM), for inactives: at the top dose activity, negative = toxicity, actives largely listed as cytotoxic. AID 686971, 2013. HT-1080 IDH1 knockdown viability, ATP luminescence, 48 h. 360,000 tested, 2% active;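 also: 0% = DMSO wells and -100% = cell-free medium wells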
#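 After a 2 h attachment period, IDH1KD HT-1080 cells took pin-transferred compound for 48 h at 37 °C; ATP-based luminescence after 10 min room-temperature reagent incubation reported viability.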
# KB-3-1 tox: qHTS assay for MDR1-selective chemotherapeutics: Primary screen using the parental adenocarcinoma cell KB-3-1; 400,000 tested, 1.4% active; Potency, µM (titrated, usually from 46.1 µM), usual class: cytotoxic; KB-3-1 viability, CellTiter-Glo ATP luminescence, 72 h; also: % is scaled to controls: 0 for no effect and ±100 for the full control effect; nearly all actives have a fitted effect of over 60% in size
#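 Cytotoxicity measured as CellTiter-Glo luminescence after 72 h at 37 C. Compound titrations were pinned onto drug-naive KB-3-1 parental adenocarcinoma cells grown in DMEM with 10% FBS, and normalized data fitted to concentration-response curves.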
# KB-V1 cytotox: qHTS assay for MDR1-selective chemotherapeutics: Primary screen using the drug-selected MDR subline cells KB-V1; KB-V1 MDR cells viability, CellTiter-Glo, 72 h; Potency, µM (doses to about 46.1 µM), hits mostly cytotoxic; 400,000 tested, 3.4% active; AID 1347076, 2019; also: % is scaled to controls: 0 for no effect and ±100 for the full control effect; nearly all actives have a fitted effect of over 60% in size
#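 KB-V1, DMEM (no phenol red) + 10% FBS; cpd pin-transferred, titration series; 72 h, 37 degrees C; CellTiter-Glo, luminescence. Data normalized, curve-fit.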
# MCF10A rerep: A quantitative high throughput screen for small molecules that induce DNA re-replication in MCF 10a normal breast cells; MCF 10A DNA re-replication, Hoechst nuclear intensity, 48 h; Potency, µM (titrated, usually from 46.1 µM), inactives show at the top dose activity, positive = re-replication, usual class: activators; 350,000 tested, 2.9% active; AID 624296, 2012; also: % of control where 0% means no effect; nearly all actives have a fitted effect of over 50% in size
# SW480 rerep: A quantitative high throughput screen for small molecules that induce DNA re-replication in SW480 colon adenocarcinoma cells; SW480 DNA re-replication, Hoechst DNA content imaging, 48 h; Potency, µM (doses to about 46.1 µM), without a hit: at the highest dose re-replication activation, actives largely listed as activators; 340,000 tested, 1.8% active; also: % of control where 0% means no effect; nearly all actives have a fitted effect of over 55% in size
#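 Hoechst fluorescence of nuclei (405 nm excitation, 500-530 nm emission) measured by plate-scanning imager after 48 hr compound exposure at 37 C; re-replication scored as increased number of nuclei with elevated intensity.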
# The depositor's hits bear a star; i = inactive; ? = inconclusive; nt = no result shown. Hits are enriched below; roughly 7.9% of the tested compounds scored in any of these assays. Calls follow the shape of the dose curve; as a rule, active = well fitted curve in the direction sought with a large enough effect; inconclusive = small, poorly fitted or top-dose-only effect, or another doubt; inactive = no such curve, though single readings can be large; an effect the other way counts as inactive or inconclusive. Potency is read from the fitted curve at half-maximal effect.
SMILES,HT1080NT lethal,HT1080 IDH1KD tx,KB-3-1 tox,KB-V1 cytotox,MCF10A rerep,SW480 rerep
Cc1ccc(C(=O)Nc2nnc(SCC(=O)N3CCCc4ccccc43)s2)cc1,0%,-6%,i,23µM*,?,4%
CCN1c2ccccc2-c2nc(SCC(=O)Nc3cc(F)ccc3F)ncc2S1(=O)=O,nt,nt,?,i,nt,nt
CCN(CC)c1ccc(/C=N/NC(=S)NCc2ccccc2)cc1,7%,3%,i,i,21µM*,?
Cc1ccc2nc(-c3ccc(N)cc3)sc2c1,-14%,-3%,?,i,21%,13%
CN(CC1CCCO1)S(=O)(=O)c1ccc(C(=O)Nc2nc(-c3ccccn3)cs2)cc1 (stereo unspecified),?,?,4.1µM*,i,13%,-5%
CC(OC(=O)/C(C#N)=C/c1ccc(N(C)C)cc1)C(=O)N(C)c1ccccc1 (stereo unspecified),-1%,-6%,i,18µM*,?,4%
COc1ccc(-c2sc3ccc(OC)cc3c2C#CCCO)cc1,-18%,-29%,i,i,?,6%
COc1c(CC=C(C)C)c(O)cc2oc(=O)c3c4ccc(O)cc4oc3c12,1%,-1%,i,?,18µM*,?
O=C(CSc1nc2ccccc2nc1Cc1ccc(Cl)cc1)NCCc1ccccc1,nt,nt,i,i,nt,nt
Cc1nnc(NC(=O)CSc2nc(C(C)C)nc3ccccc23)s1,-2%,19%,i,?,2%,?
Fc1ccccc1/C=N/NC(=S)Nc1ccc(Cl)cc1Cl,5.2µM*,3.3µM*,8.2µM*,1.5µM*,?,3.3µM*
COc1ccc(C(=O)NC2CCCc3ccccc32)cc1S(=O)(=O)N1CCOCC1 (stereo unspecified),10%,3%,i,?,20%,10µM*
S=C(Nc1ccccc1Cl)N1CCN(c2ccccn2)CC1,-15%,-17%,i,i,2%,-5%
CC(=Nc1ccccc1)C1=C(O)C(Cc2cccc(F)c2)NC1=O (stereo unspecified),0.026µM*,?,?,1.2µM*,nt,nt
Oc1ccc2ccccc2c1C=NNc1ccccn1,?,?,?,0.52µM*,?,7.3µM*
COc1cc(/C=C/C(O)=C/C(=O)/C=C/c2ccc(O)cc2)ccc1O,?,?,?,i,18µM*,?
Cn1c2c(c(=O)n(C)c1=O)C(c1cc(Br)ccc1F)CC(=O)N2 (stereo unspecified),nt,nt,i,i,nt,nt
Cc1[nH]n(C)c(=O)c1C(=O)c1c(-c2ccccc2Cl)noc1C,-29%,-27%,i,i,26µM*,?
COC(=O)c1cccc(C(=O)Nc2ccc(C)cc2Br)n1,1%,6%,i,15µM*,5%,-11%
COC(=O)C1=CN(c2ccccc2OC)C(N)=C(C#N)C1c1cccc([N+](=O)[O-])c1 (stereo unspecified),2.3µM*,1.8µM*,4.6µM*,4.1µM*,nt,nt
CC1CCC2(CC1)NC(=O)N(NC(=O)CCc1c[nH]c3ccccc13)C2=O (stereo unspecified),-6%,-7%,?,i,3%,1%
CCc1nnc(NC(=O)c2ccc(COc3ccc(C)cc3)o2)s1,4%,0%,i,i,-1%,-3%
O=C(/C=C/c1ccc(S(=O)(=O)N2CCOCC2)cc1)Nc1cc(F)ccc1F,?,-4%,i,i,?,-9%
